# ELG1 genotoxic: induces genotoxicity in HEK293T cells with luciferase-tagged ELG1; HEK293T ELG1-luciferase reporter, luminescence, 16 h; AID 504466; hit rate 1.3% among 330,000; Potency, µM (top dose mostly 46 µM), inactives show at the top dose activity change, positive = activation, hits mostly activators; also: % of control where 0% means no effect; nearly all actives have a fitted effect of over 60% in size
#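 Luminescence read-out: rising ELG1-luciferase signal, reflecting elevated ELG1 protein under genetic stress, flags genotoxic compounds. Cells were treated for 16 hr at 37 °C before ONE-Glo detection.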
# SMN2 splice up: SMN2 splice variant enhancement. HEK293 SMN2-luciferase splicing reporter, luminescence, 30-36 h. Potency, µM (highest dose often 46.1 µM), inactives show at the highest dose activity change, positive = activation, actives largely listed as activators. hit rate 2.8% among 210,000. AID 1458; also: % of control where 0% means no effect; nearly all actives have a fitted effect of over 55% in size
#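 HEK293 cells carry an SMN2 minigene-luciferase reporter in which exon 7 inclusion puts luciferase in frame. Cells were seeded at 2000 cells/well, attached for 10-12 hours, then exposed to compounds for 30-36 hours at 37C before ONE-Glo luminescence.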
# p53 reactivation: mutant p53 re-activation in reporter cells | hit rate 0.063% among 320,000 | Potency, µM (top dose mostly 92.2 µM), for the others: top-dose activity change, positive = activation, usual class: activators | H1299 p53-A138V BP100-luciferase reporter, luminescence, 24 h; also: % of control where 0% means no effect; nearly all actives have a fitted effect of over 45% in size
#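 H1299 (p53-null), stable ts p53-A138V + BP100-Luc; 1000 cells/well, Opti-MEM/10% FBS; cpd 4 pt, 1:5; 24 h, 37 deg C, 5% CO2; detection reagent 10 min RT; luminescence.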
# NPC1 promoter act: activators of NPC1 promoter; hit rate 2.4% among 320,000; Huh7 NPC1 promoter luciferase reporter, 24 h; Potency, µM (highest dose often 9.22 µM), for the others: top-dose activation, most hits filed as activators; AID 485313; also: % of control where 0% means no effect; nearly all actives have a fitted effect of over 60% in size
#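 Compounds in DMSO were transferred onto Huh7 NPC1-luciferase reporter cells pre-incubated 2 h; after 24 h at 37 °C, Amplite reagent was dispensed and luminescence recorded 10 min later.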
# Rab9 promoter act: activators of Rab9 promoter. Potency, µM (top dose mostly 9.22 µM), without a hit: top-dose activation, negative = inhibition, actives largely listed as activators. hit rate 2.8% among 320,000. Huh7 Rab9 promoter-luciferase reporter, luminescence, 24 h; also: % of control where 0% means no effect; nearly all actives have a fitted effect of over 60% in size
#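 Cells were plated at 1500 per well in reduced-serum medium with 10% FBS and left 2 h. Compound in DMSO was then added for 24 h at 37 °C. Reporter signal was read by luminescence after 10 min with luciferase detection reagent.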
# FLuc modulator: firefly luciferase modulation, counter-screen for miR-21 project; P08659; AID 588342; Potency, µM (series often up to 57.5 µM), for the others: at the top dose activity change, negative = inhibition, hits mostly inhibitors; hit rate 6.9% among 360,000; purified FLuc, Km substrates, luminescence inhibition;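 also: plate controls were vehicle for no effect and reference inhibitor for full effect; nearly all actives have a fitted effect of over 55% in size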
# Target sequence (P08659 whole entry, looked up): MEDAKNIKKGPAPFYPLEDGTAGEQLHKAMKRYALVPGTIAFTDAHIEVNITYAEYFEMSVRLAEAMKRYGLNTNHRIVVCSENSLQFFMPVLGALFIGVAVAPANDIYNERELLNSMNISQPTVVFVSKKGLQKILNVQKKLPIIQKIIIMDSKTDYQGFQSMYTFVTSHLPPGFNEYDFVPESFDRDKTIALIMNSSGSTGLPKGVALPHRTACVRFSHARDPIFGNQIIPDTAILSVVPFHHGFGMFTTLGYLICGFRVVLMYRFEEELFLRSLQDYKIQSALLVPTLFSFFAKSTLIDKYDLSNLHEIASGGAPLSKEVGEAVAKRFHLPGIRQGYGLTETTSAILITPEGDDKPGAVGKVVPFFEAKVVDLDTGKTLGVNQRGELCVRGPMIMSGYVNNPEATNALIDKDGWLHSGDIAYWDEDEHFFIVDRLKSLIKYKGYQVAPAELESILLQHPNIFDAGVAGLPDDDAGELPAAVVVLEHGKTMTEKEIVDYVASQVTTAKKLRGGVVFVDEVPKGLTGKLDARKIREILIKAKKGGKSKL
#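 Purified P. pyralis luciferase, 10 nM final, with Km-level 10 uM D-luciferin and 10 uM ATP in 50 mM Tris acetate pH 7.5, 10 mM Mg acetate, 0.01% Tween-20, 0.05% BSA; 6-point qHTS titration about 60 µM downward; luminescence read.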
# Starred values were filed as active, the others as inactive; ? = inconclusive; / = not tested or not shown; [ ] = dose if it differs, or a comment. An excerpt weighted towards active compounds, which were near 7.4% of everything screened. Calls follow the shape of the dose curve; as a rule, active = well fitted curve in the direction sought with a large enough effect; inconclusive = small, poorly fitted or top-dose-only effect, or another doubt; inactive = no such curve, though single readings can be large; an effect the other way counts as inactive or inconclusive. Potency is read from the fitted curve at half-maximal effect.
SMILES,ELG1 genotoxic,SMN2 splice up,p53 reactivation,NPC1 promoter act,Rab9 promoter act,FLuc modulator
Cc1ccc(-n2c(C)cc(C3=NNC(=NC4CC4)SC3)c2C)cc1C,?,?,?,1.58µM*,0.562µM*,1.35µM*
CCOC(=O)c1sc(N)c(C(=O)OC)c1C,17.1%,/,5.3%,26.9%,30.0%,15.1µM*
O=C(CNc1ccccc1)N/N=C/c1cn(-c2ccccc2)nc1-c1ccccc1,-4.3%,-15.5%,2.8%,-3.5%,10.5%,-3.5%
O=S(=O)(Cc1cc(-c2ccccc2Cl)no1)c1ccccc1,?,?,0.9%,?,2.82µM*,16.9µM*
O=C(Nc1ccc2oc(-c3cccnc3)nc2c1)c1ccco1,16.3%,3.3%,10.7%,?,?,15.1µM*
C/C(=N/NC(=O)c1ccco1)c1cccnc1,-7.5%,28.5%,22.3%,-1.3%,-0.4%,-1.6%
c1ccc(C(Cc2nc(-c3ccccn3)no2)c2ccccc2)cc1,4.3%,29.2%,?,?,?,?
CC(Cc1cccnc1)NC(=O)c1cc(COc2ccc(F)cc2Cl)on1 (stereo not given),-1.8%,/,-24.3%,-13.2%,9.3%,13.5µM*
CC(C)COC(=O)/C(C#N)=C\c1ccc(-c2ccccc2Cl)o1,/,-2.2%,/,/,/,?
O=C(Nc1cccnc1)c1ccccc1O,18.0%,-15.5%,26.5%,13.4%,0.5%,15.1µM*
O=C(Nc1ccccc1Cl)c1ccc2nc(N3CCOCC3)sc2c1,15.6%,/,21.1%,?,?,-6.7%
Cc1ccc(-c2nc3ccccn3c2NCc2ccc3c(c2)OCO3)cc1,2.6%,?,9.5%,?,?,12µM*
CCC(C(=O)OCc1cc(=O)n2nc(CCOC)sc2n1)c1ccccc1 (stereo not given),/,/,/,/,/,-0.1%
Cc1coc2c1c(C)cc1oc(=O)c(CC(=O)NCCCN3CCCC3=O)c(C)c12,7.7%,/,1.3%,-0.6%,-7.9%,?
Cn1c(=O)n(C)c2cc(CNCc3ccc(F)cc3)ccc21,/,/,/,/,/,-1.4%
CC(C)(C)c1cc(NCc2ccccn2)n2ncc(-c3ccccc3)c2n1,-2.4%,/,22.4%,23.1%,16.6%,16.9µM*
Cc1c(CNC2CCCCCC2)c(C(=O)O)c(C)n1Cc1cccc(Cl)c1,/,8.9%,/,/,/,-5.8%
O=C(N[C@@H]1c2ccccc2CC[C@@H]1OCc1ccccc1)c1ccc(-c2ccccc2)cc1,5.7%,/,2.2%,/,/,/
O=C(COc1ccc2ccccc2c1)NC1CC(=O)N(c2cccc(F)c2)C1 (stereo not given),/,/,/,/,/,-2.1%
O=C(O)c1ccc(/C=C2\SC(=S)N(Nc3ccccc3)C2=O)cc1,8.7%,/,10.9%,-3.4%,0.5%,?
Cc1ccc(-c2nnc(COC(=O)c3ccco3)o2)cc1,13.2%,/,2.2%,-5.5%,-2.0%,13.5µM*
CC(=O)c1ccc(NS(=O)(=O)c2ccc(N/C=C/C(=O)c3ccc(F)cc3)cc2)cc1,0.8%,/,10.7%,4.9%,7.2%,?
CC(=O)c1cccc(NC(=S)NC(=O)c2ccccc2Br)c1,0.7%,-4.3%,7.3%,5.8%,1.0%,16.9µM*
COc1ccc(Nc2ncnc3ccccc23)c(OC)c1,6.1%,-33.4%,22.7%,-8.4%,-2.1%,?
COc1ccc(/C=C/C(=O)NC(=S)Nc2ccccn2)cc1,?,/,29.1%,1.26µM*,0.891µM*,?
COCCCNC(=O)c1ccc(Cn2c(SCc3ccc(F)cc3)nc3cccnc32)cc1,/,/,/,/,/,3.38µM*
O=C(c1ccc2c(c1)OCO2)c1cn(Cc2ccc(Cl)cc2)c2ccc(F)cc2c1=O,/,?,/,/,/,-1.6%
O=C(Cc1coc2ccc3ccccc3c12)Nc1nnc(C2CC2)s1,0.2%,/,5.2%,2.9%,14.8%,-2.2%
COc1cc(/C=C/c2[nH]c(=O)[nH]c(=O)c2[N+](=O)[O-])cc(OC)c1O,-0.5%,/,18.4%,-7.3%,-3.3%,?
O=C(CSc1nnc(NC2CCCCC2)s1)Nc1ccc(N2CCOCC2)cc1,10.2%,-12.5%,5.5%,17.4%,14.1%,13.5µM*
